Reference: the supplement of paper PMC10849652
The full data set covers some 8,800 targets. This sample favours those with a hit. About 0.5% of all pairs of compound and target were hits.

Legend:
Assay in all cases: log2 fold change, soluble protein after heating vs DMSO (PISA); higher = thermal stabilisation; K562 lysate, 10 uM; active = over 0.2 and 3.5 SD of the protein, either way, in both replicates (recomputed)
lapatinib = compound: CS(=O)(=O)CCNCc1ccc(-c2ccc3ncnc(Nc4ccc(OCc5cccc(F)c5)c(Cl)c4)c3c2)o1 [lapatinib]
In short: (§1)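 Dounce homogenisation of K562 pellets in PBS pH 7.4 with 1 mM MgCl2 produced a crude extract, used at 1 mg/mL protein. Exposure to 10 μM compound lasted 30 min, and aliquots were then heated for 3 min across 48°C-58°C, pooled and brought to 0.5% NP-40 at 4°C. The supernatant after 21,000xg for 90 min was quantified by TMTpro 16plex LC-MS/MS with channel sums equalised. Duplicate values are given as log-two fold change in thermal stability relative to solvent controls.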

pictilisib = compound: CS(=O)(=O)N1CCN(Cc2cc3nc(-c4cccc5[nH]ncc45)nc(N4CCOCC4)c3s2)CC1 [pictilisib]
In short: as §1

crizotinib = compound: C[C@@H](Oc1cc(-c2cnn(C3CCNCC3)c2)cnc1N)c1c(Cl)ccc(F)c1Cl [crizotinib]
In short: as §1

[1] = compound: C[C@H](C1=CC=C(C=C1)C(=O)NC2=C3C=CNC3=NC=C2)N
In short: as §1

duvelisib = compound: C[C@H](Nc1ncnc2nc[nH]c12)c1cc2cccc(Cl)c2c(=O)n1-c1ccccc1 [duvelisib]
In short: as §1

gandotinib = compound: Cc1cc(Nc2cc(CN3CCOCC3)c3nc(C)c(Cc4ccc(Cl)cc4F)n3n2)n[nH]1 [gandotinib]
In short: as §1

tozasertib = compound: Cc1cc(Nc2cc(N3CCN(C)CC3)nc(Sc3ccc(NC(=O)C4CC4)cc3)n2)n[nH]1 [tozasertib]
In short: as §1

doramapimod = compound: Cc1ccc(-n2nc(C(C)(C)C)cc2NC(=O)Nc2ccc(OCCN3CCOCC3)c3ccccc23)cc1 [doramapimod]
In short: as §1

bafetinib = compound: Cc1ccc(NC(=O)c2ccc(CN3CC[C@H](N(C)C)C3)c(C(F)(F)F)c2)cc1Nc1nccc(-c2cncnc2)n1 [bafetinib]
In short: as §1

[2] = compound: Cc1cccc(CC(=O)N2CCc3c2ccc(-c2cn(C)c4ncnc(N)c24)c3F)n1
In short: as §1

nilotinib = compound: Cc1cn(-c2cc(NC(=O)c3ccc(C)c(Nc4nccc(-c5cccnc5)n4)c3)cc(C(F)(F)F)c2)cn1 [nilotinib]
In short: as §1

[3] = compound: Cc1nc(Nc2n[nH]c3c2CN(C(=O)N[C@H](CN(C)C)c2ccccc2)C3(C)C)c2sccc2n1
In short: as §1

dasatinib = compound: Cc1nc(Nc2ncc(C(=O)Nc3c(C)cccc3Cl)s2)cc(N2CCN(CCO)CC2)n1 [dasatinib]
In short: as §1

[4] = compound: Cc1ncc(-c2ccnc(Nc3ccc(S(C)(=O)=O)cc3)n2)n1C(C)C
In short: as §1

[5] = compound: Cn1cc(-c2ccc3c(c2)CCN3C(=O)Cc2cccc(C(F)(F)F)c2)c2c(N)ncnc21
In short: as §1

quisinostat = compound: Cn1cc(CNCC2CCN(c3ncc(C(=O)NO)cn3)CC2)c2ccccc21 [quisinostat]
In short: as §1

tipifarnib = compound: Cn1cncc1[C@@](N)(c1ccc(Cl)cc1)c1ccc2c(c1)c(-c1cccc(Cl)c1)cc(=O)n2C [tipifarnib]
In short: as §1

[6] = compound: NC(=O)Nc1cc(-c2cccc(F)c2)sc1C(=O)N[C@H]1CCCNC1
In short: as §1

[7] = compound: NC(=O)c1cnc(N[C@@H]2CCCC[C@@H]2N)nc1Nc1cccc(-n2nccn2)c1
In short: as §1

[8] = compound: NC1(c2ccc(-c3nc4ccn5c(=O)[nH]nc5c4cc3-c3ccccc3)cc2)CCC1
In short: as §1

Chain of UniProt O43427 (O43427 whole entry, looked up): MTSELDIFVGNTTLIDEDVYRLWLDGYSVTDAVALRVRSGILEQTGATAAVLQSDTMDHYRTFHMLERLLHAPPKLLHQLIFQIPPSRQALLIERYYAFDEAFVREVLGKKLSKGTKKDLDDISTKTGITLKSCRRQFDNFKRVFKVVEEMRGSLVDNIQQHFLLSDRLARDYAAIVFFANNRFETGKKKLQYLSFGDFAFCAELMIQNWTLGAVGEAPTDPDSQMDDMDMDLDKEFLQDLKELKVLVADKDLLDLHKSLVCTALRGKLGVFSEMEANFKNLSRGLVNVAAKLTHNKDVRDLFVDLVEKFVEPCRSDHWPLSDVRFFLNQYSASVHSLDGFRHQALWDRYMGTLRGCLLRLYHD
Chain of UniProt Q9Y613 (Q9Y613 whole entry, looked up): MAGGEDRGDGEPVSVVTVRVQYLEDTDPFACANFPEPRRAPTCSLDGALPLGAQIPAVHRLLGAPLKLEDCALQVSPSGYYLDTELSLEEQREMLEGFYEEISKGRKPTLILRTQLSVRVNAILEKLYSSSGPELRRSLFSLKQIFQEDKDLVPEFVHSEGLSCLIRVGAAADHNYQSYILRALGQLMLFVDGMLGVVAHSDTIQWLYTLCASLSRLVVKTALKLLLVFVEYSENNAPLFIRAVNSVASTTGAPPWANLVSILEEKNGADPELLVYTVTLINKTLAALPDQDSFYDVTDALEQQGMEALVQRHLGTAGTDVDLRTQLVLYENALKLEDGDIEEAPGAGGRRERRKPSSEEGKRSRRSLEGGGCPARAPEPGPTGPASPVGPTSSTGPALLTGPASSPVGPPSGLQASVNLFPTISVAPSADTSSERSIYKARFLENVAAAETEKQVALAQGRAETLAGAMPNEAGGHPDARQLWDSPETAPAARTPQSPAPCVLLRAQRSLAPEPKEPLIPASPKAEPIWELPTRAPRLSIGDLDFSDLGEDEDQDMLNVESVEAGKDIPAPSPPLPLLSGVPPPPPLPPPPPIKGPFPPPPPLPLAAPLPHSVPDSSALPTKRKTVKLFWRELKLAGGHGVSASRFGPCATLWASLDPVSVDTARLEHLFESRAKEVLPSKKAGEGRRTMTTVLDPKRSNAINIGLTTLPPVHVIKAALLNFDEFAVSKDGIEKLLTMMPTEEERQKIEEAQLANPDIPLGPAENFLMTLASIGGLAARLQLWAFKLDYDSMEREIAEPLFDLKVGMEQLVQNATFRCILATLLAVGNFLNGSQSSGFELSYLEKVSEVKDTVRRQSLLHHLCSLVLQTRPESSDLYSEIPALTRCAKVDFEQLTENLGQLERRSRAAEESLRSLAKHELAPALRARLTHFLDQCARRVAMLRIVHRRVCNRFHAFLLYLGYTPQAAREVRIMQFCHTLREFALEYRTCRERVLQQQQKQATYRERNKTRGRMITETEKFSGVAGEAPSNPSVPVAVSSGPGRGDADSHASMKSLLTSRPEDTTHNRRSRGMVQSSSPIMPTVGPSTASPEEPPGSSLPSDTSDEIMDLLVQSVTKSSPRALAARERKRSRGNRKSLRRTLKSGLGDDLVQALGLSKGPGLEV
Chain of UniProt Q9NVI1 (Q9NVI1 whole entry, looked up): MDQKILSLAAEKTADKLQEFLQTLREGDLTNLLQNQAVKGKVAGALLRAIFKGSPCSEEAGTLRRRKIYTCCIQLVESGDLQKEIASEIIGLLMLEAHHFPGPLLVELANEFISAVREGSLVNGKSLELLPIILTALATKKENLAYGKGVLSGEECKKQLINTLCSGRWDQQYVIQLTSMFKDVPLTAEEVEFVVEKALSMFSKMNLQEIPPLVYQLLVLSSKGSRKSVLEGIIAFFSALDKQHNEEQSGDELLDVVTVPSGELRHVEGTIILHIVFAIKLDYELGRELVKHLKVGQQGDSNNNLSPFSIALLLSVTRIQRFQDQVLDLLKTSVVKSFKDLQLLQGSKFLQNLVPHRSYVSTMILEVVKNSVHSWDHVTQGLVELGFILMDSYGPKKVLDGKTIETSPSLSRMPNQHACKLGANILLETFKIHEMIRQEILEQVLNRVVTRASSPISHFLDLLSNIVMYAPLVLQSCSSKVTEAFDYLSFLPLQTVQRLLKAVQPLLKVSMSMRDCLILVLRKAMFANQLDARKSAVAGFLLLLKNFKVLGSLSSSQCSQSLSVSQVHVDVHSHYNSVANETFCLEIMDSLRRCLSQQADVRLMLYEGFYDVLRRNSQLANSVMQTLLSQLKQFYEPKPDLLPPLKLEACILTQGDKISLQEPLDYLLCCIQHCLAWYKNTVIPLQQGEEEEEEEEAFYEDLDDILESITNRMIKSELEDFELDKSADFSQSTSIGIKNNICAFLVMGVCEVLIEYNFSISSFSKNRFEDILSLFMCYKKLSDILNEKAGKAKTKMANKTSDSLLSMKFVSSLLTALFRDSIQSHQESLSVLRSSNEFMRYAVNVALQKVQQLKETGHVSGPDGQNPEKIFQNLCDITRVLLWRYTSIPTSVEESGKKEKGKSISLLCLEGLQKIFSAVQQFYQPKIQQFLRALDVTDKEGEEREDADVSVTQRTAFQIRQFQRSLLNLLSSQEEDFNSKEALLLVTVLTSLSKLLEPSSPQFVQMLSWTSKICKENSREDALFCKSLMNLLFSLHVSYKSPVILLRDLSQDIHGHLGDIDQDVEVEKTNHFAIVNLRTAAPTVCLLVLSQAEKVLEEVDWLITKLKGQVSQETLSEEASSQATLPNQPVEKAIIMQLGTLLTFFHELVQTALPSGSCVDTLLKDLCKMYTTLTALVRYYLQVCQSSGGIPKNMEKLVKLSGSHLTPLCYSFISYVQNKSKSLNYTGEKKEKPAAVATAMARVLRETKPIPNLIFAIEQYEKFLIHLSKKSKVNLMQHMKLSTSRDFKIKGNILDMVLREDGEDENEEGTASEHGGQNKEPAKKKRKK
Chain of UniProt P37268 (P37268 whole entry, looked up): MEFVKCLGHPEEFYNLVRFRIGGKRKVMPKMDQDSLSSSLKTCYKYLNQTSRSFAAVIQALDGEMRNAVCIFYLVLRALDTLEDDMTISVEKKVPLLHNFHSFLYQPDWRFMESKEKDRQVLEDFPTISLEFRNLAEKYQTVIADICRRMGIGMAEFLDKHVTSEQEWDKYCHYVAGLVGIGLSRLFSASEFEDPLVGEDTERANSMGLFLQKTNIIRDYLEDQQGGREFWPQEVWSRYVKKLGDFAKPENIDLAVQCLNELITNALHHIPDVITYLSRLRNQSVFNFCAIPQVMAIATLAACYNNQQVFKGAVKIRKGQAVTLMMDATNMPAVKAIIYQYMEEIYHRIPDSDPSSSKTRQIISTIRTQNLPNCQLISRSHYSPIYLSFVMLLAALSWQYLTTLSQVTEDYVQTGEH
Chain of UniProt Q9NZN4 (Q9NZN4 whole entry, looked up): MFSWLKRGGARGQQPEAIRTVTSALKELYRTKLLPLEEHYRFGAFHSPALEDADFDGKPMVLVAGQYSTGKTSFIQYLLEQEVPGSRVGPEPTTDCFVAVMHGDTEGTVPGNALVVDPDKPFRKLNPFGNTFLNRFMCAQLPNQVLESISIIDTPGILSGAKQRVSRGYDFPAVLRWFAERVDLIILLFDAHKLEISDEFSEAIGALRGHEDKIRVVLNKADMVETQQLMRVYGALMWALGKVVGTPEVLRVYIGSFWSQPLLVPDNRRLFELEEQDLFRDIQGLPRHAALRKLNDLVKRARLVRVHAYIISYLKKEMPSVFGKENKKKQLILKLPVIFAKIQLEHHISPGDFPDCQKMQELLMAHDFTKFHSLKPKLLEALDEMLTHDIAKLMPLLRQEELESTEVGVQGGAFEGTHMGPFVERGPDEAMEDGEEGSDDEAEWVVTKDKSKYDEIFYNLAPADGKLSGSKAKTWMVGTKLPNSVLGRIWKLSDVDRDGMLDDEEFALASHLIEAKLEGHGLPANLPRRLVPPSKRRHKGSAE
Chain of UniProt O94905 (O94905 whole entry, looked up): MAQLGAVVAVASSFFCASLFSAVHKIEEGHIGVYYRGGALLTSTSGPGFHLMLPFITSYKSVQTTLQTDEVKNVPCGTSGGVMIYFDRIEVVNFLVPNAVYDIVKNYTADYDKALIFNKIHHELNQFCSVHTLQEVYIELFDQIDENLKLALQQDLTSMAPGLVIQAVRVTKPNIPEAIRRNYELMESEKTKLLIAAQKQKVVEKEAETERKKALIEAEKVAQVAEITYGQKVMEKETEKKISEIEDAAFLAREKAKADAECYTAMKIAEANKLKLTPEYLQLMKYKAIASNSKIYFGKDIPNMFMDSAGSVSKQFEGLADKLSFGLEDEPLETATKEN
Chain of UniProt Q9BQI3 (Q9BQI3 whole entry, looked up): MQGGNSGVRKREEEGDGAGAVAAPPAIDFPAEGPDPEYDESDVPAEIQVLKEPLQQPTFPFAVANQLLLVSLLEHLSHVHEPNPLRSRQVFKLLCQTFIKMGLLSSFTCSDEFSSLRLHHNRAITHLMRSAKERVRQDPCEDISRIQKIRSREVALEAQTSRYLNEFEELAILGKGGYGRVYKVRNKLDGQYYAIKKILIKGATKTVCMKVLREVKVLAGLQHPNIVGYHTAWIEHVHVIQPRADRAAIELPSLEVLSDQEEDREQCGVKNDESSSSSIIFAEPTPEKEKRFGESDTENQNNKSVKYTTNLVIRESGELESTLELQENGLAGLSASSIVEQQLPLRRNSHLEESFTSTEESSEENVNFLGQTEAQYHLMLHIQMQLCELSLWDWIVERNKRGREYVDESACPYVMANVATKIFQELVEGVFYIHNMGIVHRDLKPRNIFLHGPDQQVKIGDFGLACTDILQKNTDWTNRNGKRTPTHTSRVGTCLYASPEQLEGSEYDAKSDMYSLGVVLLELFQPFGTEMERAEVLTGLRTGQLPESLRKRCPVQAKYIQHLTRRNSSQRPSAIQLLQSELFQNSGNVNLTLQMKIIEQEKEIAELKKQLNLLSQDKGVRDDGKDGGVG

Row | Target | log2 fold change (lapatinib) | log2 fold change (pictilisib) | log2 fold change (crizotinib) | log2 fold change [1] | log2 fold change (duvelisib) | log2 fold change (gandotinib) | log2 fold change (tozasertib) | log2 fold change (doramapimod) | log2 fold change (bafetinib) | log2 fold change [2] | log2 fold change (nilotinib) | log2 fold change [3] | log2 fold change (dasatinib) | log2 fold change [4] | log2 fold change [5] | log2 fold change (quisinostat) | log2 fold change (tipifarnib) | log2 fold change [6] | log2 fold change [7] | log2 fold change [8]
1 | ERLIN2 (UniProt O94905) | -0.015 (inactive) | -0.091 (inactive) | -0.004 (inactive) | 0.304 (active) | 0.003 (inactive) | -0.077 (inactive) | 0.02 (inactive) | 0.043 (inactive) | -0.015 (inactive) | -0.114 (inactive) | -0.009 (inactive) | 0.001 (inactive) | -0.013 (inactive) | -0.019 (inactive) | 0.03 (inactive) | 0.021 (inactive) | 0.012 (inactive) | -0.038 (inactive) | 0.012 (inactive) | -0.01 (inactive)
2 | EIF2B5 (UniProt Q13144) | -0.01 (inactive) | -0.012 (inactive) | -0.009 (inactive) | -0.005 (inactive) | 0.001 (inactive) | -0.119 (inactive) | -0.019 (inactive) | 0.003 (inactive) | -0.033 (inactive) | 0.006 (inactive) | -0.004 (inactive) | 0.037 (inactive) | -0.015 (inactive) | 0.008 (inactive) | 0.01 (inactive) | -0.002 (inactive) | -0.006 (inactive) | 0.038 (inactive) | -0.01 (inactive) | -0.011 (inactive)
3 | FHOD1 (UniProt Q9Y613) | -0.018 (inactive) | -0.011 (inactive) | -0.014 (inactive) | 0.017 (inactive) | -0.023 (inactive) | -0.141 (inactive) | 0.008 (inactive) | 0.045 (inactive) | -0.063 (inactive) | 0.035 (inactive) | 0.005 (inactive) | 0.017 (inactive) | -0.05 (inactive) | -0.007 (inactive) | 0.002 (inactive) | 0.017 (inactive) | -0.017 (inactive) | 0.039 (inactive) | 0.014 (inactive) | 0.023 (inactive)
4 | FBXO9 (UniProt Q9UK97) | -0.334 (inactive) | -0.107 (inactive) | -0.023 (inactive) | 0.08 (inactive) | -0.012 (inactive) | -0.141 (inactive) | 0.041 (inactive) | 0.044 (inactive) | 0 (inactive) | -0.104 (inactive) | -0.076 (inactive) | 0.003 (inactive) | 0.059 (inactive) | 0.02 (inactive) | 0.021 (inactive) | -0.045 (inactive) | -0.092 (inactive) | 0.177 (inactive) | 0.127 (inactive) | 0.127 (inactive)
5 | FCHO1 (UniProt O14526) | -0.034 (inactive) | 0.027 (inactive) | -0.072 (inactive) | -0.061 (inactive) | -0.025 (inactive) | -0.027 (inactive) | 0.027 (inactive) | -0.039 (inactive) | -0.141 (inactive) | 0.058 (inactive) | 0.007 (inactive) | -0.02 (inactive) | -0.022 (inactive) | 0.035 (inactive) | 0.02 (inactive) | 0.013 (inactive) | -0.025 (inactive) | 0.063 (inactive) | 0.006 (inactive) | 0.007 (inactive)
6 | ERI1 (UniProt Q8IV48) | 0.037 (inactive) | -0.079 (inactive) | -0.017 (inactive) | 0.047 (inactive) | -0.022 (inactive) | -0.123 (inactive) | -0.015 (inactive) | 0.015 (inactive) | 0.04 (inactive) | -0.051 (inactive) | 0.004 (inactive) | -0.008 (inactive) | -0.012 (inactive) | 0.035 (inactive) | 0.041 (inactive) | -0.019 (inactive) | 0.043 (inactive) | 0.08 (inactive) | -0.019 (inactive) | 0.058 (inactive)
7 | FADS1, A0A0A0MR51 | 0.203 (inactive) | -0.087 (inactive) | -0.003 (inactive) | -0.024 (inactive) | -0.029 (inactive) | 0.559 (active) | 0.041 (inactive) | 0.018 (inactive) | 0.027 (inactive) | 0.083 (inactive) | 0.065 (inactive) | -0.078 (inactive) | 0.04 (inactive) | 0.02 (inactive) | 0.079 (inactive) | 0.004 (inactive) | 0.069 (inactive) | 0.008 (inactive) | -0.114 (inactive) | 0.022 (inactive)
8 | FANCI (UniProt Q9NVI1) | -0.015 (inactive) | -0.034 (inactive) | -0.09 (inactive) | 0.06 (inactive) | 0.001 (inactive) | -0.199 (inactive) | 0.002 (inactive) | -0.003 (inactive) | -0.032 (inactive) | -0.011 (inactive) | -0.022 (inactive) | -0.011 (inactive) | -0.069 (inactive) | 0.028 (inactive) | 0.049 (inactive) | -0.065 (inactive) | 0.01 (inactive) | 0.061 (inactive) | 0.027 (inactive) | -0.027 (inactive)
9 | FIBP (UniProt O43427) | -0.016 (inactive) | -0.074 (inactive) | -0.08 (inactive) | 0.003 (inactive) | 0.073 (inactive) | -0.031 (inactive) | 0.05 (inactive) | -0.038 (inactive) | -0.025 (inactive) | 0.094 (inactive) | -0.001 (inactive) | 0.036 (inactive) | 0.013 (inactive) | -0.024 (inactive) | -0.043 (inactive) | 0.019 (inactive) | -0.037 (inactive) | 0.024 (inactive) | 0 (inactive) | 0 (inactive)
10 | GART (UniProt P22102) | -0.008 (inactive) | -0.024 (inactive) | -0.017 (inactive) | 0.062 (inactive) | -0.014 (inactive) | -0.052 (inactive) | -0.004 (inactive) | 0 (inactive) | -0.001 (inactive) | -0.026 (inactive) | -0.006 (inactive) | -0.024 (inactive) | -0.022 (inactive) | -0.011 (inactive) | 0.01 (inactive) | 0.025 (inactive) | 0.011 (inactive) | 0.015 (inactive) | 0.007 (inactive) | 0.006 (inactive)
11 | EXOC2 (UniProt Q96KP1) | -0.016 (inactive) | -0.011 (inactive) | -0.099 (inactive) | 0.017 (inactive) | -0.032 (inactive) | -0.185 (inactive) | 0.001 (inactive) | 0.042 (inactive) | -0.056 (inactive) | 0.059 (inactive) | 0.009 (inactive) | 0.018 (inactive) | -0.041 (inactive) | -0.009 (inactive) | 0.022 (inactive) | -0.088 (inactive) | -0.022 (inactive) | 0.062 (inactive) | -0.003 (inactive) | -0.029 (inactive)
12 | FDFT1 (UniProt P37268) | -0.037 (inactive) | -0.018 (inactive) | 0.062 (inactive) | -0.045 (inactive) | 0.19 (inactive) | 0.207 (inactive) | -0.004 (inactive) | 0 (inactive) | 0.018 (inactive) | 0.01 (inactive) | 0.032 (inactive) | -0.048 (inactive) | -0.012 (inactive) | -0.037 (inactive) | -0.008 (inactive) | -0.014 (inactive) | -0.053 (inactive) | 0.005 (inactive) | 0.042 (inactive) | -0.025 (inactive)
13 | FNBP1L (UniProt Q5T0N5) | 0.005 (inactive) | 0 (inactive) | -0.039 (inactive) | -0.023 (inactive) | -0.115 (inactive) | 0.002 (inactive) | -0.003 (inactive) | 0.113 (inactive) | -0.089 (inactive) | -0.026 (inactive) | -0.076 (inactive) | 0.03 (inactive) | -0.131 (inactive) | 0.007 (inactive) | -0.051 (inactive) | -0.068 (inactive) | -0.016 (inactive) | 0.018 (inactive) | -0.004 (inactive) | 0.025 (inactive)
14 | EIF2AK1 (UniProt Q9BQI3) | 0.142 (inactive) | -0.022 (inactive) | -0.036 (inactive) | -0.033 (inactive) | 0.06 (inactive) | -0.009 (inactive) | -0.009 (inactive) | 0.017 (inactive) | -0.068 (inactive) | 0.062 (inactive) | -0.006 (inactive) | 0.211 (inactive) | -0.027 (inactive) | -0.154 (inactive) | 0.078 (inactive) | -0.077 (inactive) | 0.007 (inactive) | -0.031 (inactive) | 0.062 (inactive) | 0.021 (inactive)
15 | EHD2 (UniProt Q9NZN4) | -0.047 (inactive) | -0.052 (inactive) | -0.033 (inactive) | 0.004 (inactive) | 0.026 (inactive) | -0.117 (inactive) | -0.004 (inactive) | 0.02 (inactive) | -0.063 (inactive) | 0.017 (inactive) | 0.007 (inactive) | -0.02 (inactive) | -0.018 (inactive) | 0.019 (inactive) | -0.084 (inactive) | -0.074 (inactive) | -0.047 (inactive) | 0.09 (inactive) | 0.029 (inactive) | -0.042 (inactive)
